High-throughput results: PubChem BioAssay, National Center for Advancing Translational Sciences (NCATS)
TRHR PAM: allosteric enhancers of human TRH receptor | TRHR cells, fluo-8 calcium fluorescence, EC20 TRH enhancement | P34981 | 360,000 compounds, 0.66% hits | AID 493056 | enhancement, % at 2 µM; in the data active = enhancement above about 30%; note: 0% is about no effect
Target sequence (P34981 whole entry, looked up): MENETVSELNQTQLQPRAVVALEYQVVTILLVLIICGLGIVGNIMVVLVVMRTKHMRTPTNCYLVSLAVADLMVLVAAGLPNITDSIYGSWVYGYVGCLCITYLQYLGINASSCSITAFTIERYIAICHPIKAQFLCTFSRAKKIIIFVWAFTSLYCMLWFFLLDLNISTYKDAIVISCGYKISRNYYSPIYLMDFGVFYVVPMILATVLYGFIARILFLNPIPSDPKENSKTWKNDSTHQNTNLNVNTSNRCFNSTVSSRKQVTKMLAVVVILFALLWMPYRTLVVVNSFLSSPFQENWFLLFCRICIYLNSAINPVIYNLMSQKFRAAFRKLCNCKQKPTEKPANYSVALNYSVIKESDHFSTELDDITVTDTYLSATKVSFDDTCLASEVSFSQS
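TRHR-expressing cells loaded with fluo-8 calcium dye were read kinetically (ex 480/em 530) during compound addition, then stimulated with an EC20 of TRH (10 nM final). Enhancement of the Gq-mediated intracellular calcium response was scored.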
LDHA inh: inhibitors of human lactate dehydrogenase A. purified LDHA, NADH/diaphorase-resazurin fluorescence; stronger effect = lower value. activity change, % (values are at about 110 or 230 µM). 480,000 compounds, 0.15% hits. AID 1347041; in the data active = activity change below about -30%;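 note: plate controls were DMSO wells for no effect and wells without enzyme for full effect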
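Human LDH5 at 2 nM final in Tris HCl pH 7.4 with 0.06 mM NADH and 0.2 mM pyruvate, reacted 5 minutes at room temperature. Remaining NADH coupled via diaphorase/resazurin; resorufin fluorescence read at 0 and 20 minutes, normalized to enzyme-free and DMSO wells.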
D1 agonist: human D1 receptor agonism; 360,000 compounds, 1% hits; HEK293 T-REx D1 cells, calcium flux, agonist mode; P21728; activation, % at 2 µM; note: 0% is about no effect
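Tetracycline-induced HEK293 TREx D1 cells, force-coupled to calcium signalling, were dye-loaded with a no-wash calcium kit. Compound was pin-added after a 10 s baseline. Fluorescence was read kinetically at 1 cycle/s for 180 s, with calcium rises flagged as agonism.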
D1 antag: blocks dopamine activation of the human D1 receptor; P21728; activity change, negative = inhibition, % at 10 µM; 360,000 compounds, 3.2% hits; HEK293 TREx D1 cells, calcium flux, dopamine EC80; stronger effect = lower value; in the data active = activity change below about -30%; note: % is set by controls: 0 for no effect and ±100 for the full control effect
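Allosteric or orthosteric antagonism assessed as attenuation of the calcium response to EC80 dopamine, added 180 s after compound, in induced HEK293 Trex D1 cells loaded with no-wash calcium dye.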
TRHR agonist: agonists of human TRH receptor | TRHR cells, calcium flux fluo-8, FDSS agonist mode | activation, % at 2 µM | 360,000 compounds, 0.18% hits; note: 0% is about no effect
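Fluo-8-loaded TRHR cells; 10 s baseline, compound added, kinetic Ca2+ fluorescence read 1/s, agonist mode.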
D1 PAM: human D1 dopamine receptor positive modulation; P21728; HEK293 TREx D1 cells, calcium flux, dopamine EC20 potentiation; potentiation, % at 10 µM; 360,000 compounds, 0.036% hits; in the data active = potentiation above about 30%; note: 0% is about no effect
* marks the source's active call; other numbers are inactive results; . = no result given; ! = repeats disagree. Only some compounds are listed: those with a hit (about 3.6% of all), similar ones and a draw of the others. Cut-off read from the data, not from the text of the source, unless noted: active = activation above about 30%; inactive = the rest.

SMILES	TRHR PAM	LDHA inh	D1 agonist	D1 antag	TRHR agonist	D1 PAM
Cc1nc2ccccc2n1CCc1nc2c3ccccc3nc(SCC(=O)Nc3ccc(C(C)C)cc3)n2n1	5	-3	3	-20	0	-4
O=S(=O)(Cc1cccc(F)c1)Cc1cc(-c2ccccc2)on1	.	10	.	.	.	.
CCOC(=O)N1CCC(NS(=O)(=O)c2ccccc2)CC1	-1	-4	7	7	-1	-3
CCOc1ccc(NC(=O)CSc2oc(-c3cccs3)nc2S(=O)(=O)c2ccc(Cl)cc2)cc1	-1	-4	5	-18	0	-1
N#Cc1ccccc1NC(=O)CN(Cc1ccco1)C1CCS(=O)(=O)C1 (stereo not drawn)	.	10	.	.	.	.
OC1CCN(Cc2cn(Cc3ccccc3)nc2-c2cc3ccccc3o2)CC1	6	-3	25	-31*	5	-6
Cc1sc2nc(CN3CCOCC3)nc(Sc3nnnn3C3CC3)c2c1C	.	13	.	.	.	.
CCN1C(=O)/C(=C/C=C2/CCCN2C)OC1=S	-4	15	30*	-9	14	-4
COC(=O)c1cccc(-n2c(C)cc(C=O)c2C)c1	-5	-10	3	-30*	-2	-4
COc1ccc(N2CCCC2)c(NC(=O)c2ccc([N+](=O)[O-])o2)c1	2	2	4	-36*	0	-11
Cc1nc(NC(=O)C2CC2)sc1C(=O)Nc1ccccc1	-4	-7	0	-38*	1	-6
COc1ccc(S(N)(=O)=O)cc1C(=O)NCCCN1CCN(c2cccc(Cl)c2)CC1	0	1	2	-51*	0	-7
CS(=O)(=O)N1CCC(C(=O)Nc2ccccc2SC2CCCC2)CC1	.	0	.	.	.	.
CN(C)CCCN(Cc1ccccc1)C(=S)Nc1ccc(SC(F)F)cc1	1	-4	32*	-9	3	-12
Cc1c(O)ccc(NS(=O)(=O)c2ccccc2)c1C	-1	-6	1	-36*	0	-4
CC(=O)OCCn1c(C)[n+](CCOC(C)=O)c2cc(Cl)c(Cl)cc21	-3	-16	0	12	0	-8
O=S(=O)(Nc1ccc(Br)cc1F)c1ccccc1	.	1	.	.	.	.
CN1CC(=O)N(CCCC(=O)Nc2cnc3ccccc3c2)C1=O	.	19	.	.	.	.
Fc1ccc(-c2cc(C(F)(F)F)nc(NCC3CCCO3)n2)cc1 (stereo not drawn)	6	2	32*	42	-1	2
CCOC(=O)C1=C(CN2CCN(C(=O)OCC)CC2)NC(=O)NC1c1cccc(OC)c1OC (stereo not drawn)	.	-8	.	.	.	.
COc1ccc(OC)c(/C=C2\Oc3cc(OC(=O)c4ccc(C(C)(C)C)cc4)ccc3C2=O)c1	.	1	.	.	.	.
O=[N+]([O-])c1ccc(N/N=C/c2sc(N3CCOCC3)nc2-c2ccccc2)c(S(=O)(=O)Nc2ccccc2Cl)c1	-9	-2	79*	-34*	19	-5
CCOC(=O)c1cccc(NC(=O)CCn2nc(C)c(S(=O)(=O)N3CCCCC3)c2C)c1	-6	-3	4	-4	0	-7
CCOC(=O)c1c(NC(=O)c2ccc(C)o2)sc2c1CCC(C(C)(C)C)C2 (stereo not drawn)	.	2	.	.	.	.
O=C(C/C(=N/O)c1ccccc1O)C(F)F	9	7	3	-32*	2	-7
SMILES	TRHR PAM	LDHA inh	D1 agonist	D1 antag	TRHR agonist	D1 PAM
O=C(NCCn1ccc2ccccc21)c1ccc(Cl)cc1	0	-12	0	-34*	0	-4
COc1ccccc1NC(=O)C(C)Sc1nccn1C (stereo not drawn)	3	-15	1	0	0	0
COc1cccc(-c2c(C(=O)N/N=C/c3cccs3)nnn2-c2nonc2N)c1	22	-6	61*	33	6	10
CC(=O)Nc1ccc(N2CCN(c3ccc(F)cc3)CC2)cc1	33*	-2	3	3	0	-5
Cc1ccc(CN(Cc2cccn2-c2nnc(N3CCCC3=O)s2)C(=O)Nc2ccccc2Cl)cc1	3	-3	2	-69*	1	-3
CC1c2cc3c(cc2CCN1C(=O)c1ccc(Br)cc1)OCCCO3 (stereo not drawn)	-8	2	1	-47*	0	-9
CC1CCCCC1N(C)C1CCN(C(=O)CNC(=O)/C=C/c2cccc(Cl)c2)CC1 (stereo not drawn)	0	-8	14	-31*	-1	-2
COCCNC(=O)c1ccc(CN2CCC(Cc3ccccc3)CC2)cc1	7	0	3	-31*	1	-9
Cc1ccc(NC(N)=S)cc1	1	-6	1	10	0	7
COc1ccccc1Nc1nc(-c2ccc3c(c2)CCC(=O)N3)cs1	.	-31*	.	.	.	.
CCC(=O)Nc1cccc(C(=O)OCC(=O)c2ccccc2Cl)c1	-1	-3	2	-37*	1	0
O=C(COc1ccccc1)Nc1ccccc1C(=O)c1ccccc1	.	1	.	.	.	.
Cc1ccc(Cl)cc1NC(=O)CCNS(=O)(=O)/C=C/c1ccccc1	.	-7	.	.	.	.
CC(C)(C)c1ccc(/C=N/NC(=O)C2CCCC2)cc1	-1	-1	2	-47*	0	-6
COc1ccc(CCN(C)Cc2ccc(OCc3ccccc3)c(OC)c2)cc1OC	6	-32*	87*	-42*	0	-12
CN(C)CC/C=C1/c2cc(F)ccc2CSc2ccc(F)cc21	3	-1	5	-4	1	-9
Cc1cccc(C)c1N1CCN(C(=O)Nc2ccc3c(c2)OCCO3)CC1	-1	-6	20	-34*	0	-6
CCOC(=O)c1c(S(=O)(=O)N2CCCC(C(=O)Nc3ccc(F)c(F)c3)C2)c(C)n(C)c1C (stereo not drawn)	.	9	.	.	.	.
COC(=O)c1c(C)[nH]c(C(=O)C(C)OC(=O)C2CC(=O)N(CCc3ccccc3)C2)c1C (stereo not drawn)	3	0	3	-33*	0	-18
COc1nc(N/N=C/c2ccc(-c3ccccc3[N+](=O)[O-])o2)nc(N2CCOCC2)n1	2	25	1	-10	-1	-5
O=S(=O)(Nc1ccc(N2CCCCC2)cc1)c1ccc(F)c(F)c1	1	3	58*	-8	-1	-3
Cc1cc(NC(=O)c2ccc(-c3ccccc3[N+](=O)[O-])o2)no1	.	-11	.	.	.	.
CCN(CC)C(=O)C[n+]1cccc(C(N)=O)c1	1	-5	2	-31*	0	-4
O=c1[nH]c(=O)n(Cc2ccco2)c2c1C(C(F)(F)F)(C(F)(F)F)N=C(c1ccc(F)cc1)N2	3	-10	37*	.	-1	-3
C=CCOc1ccc(C(=O)NCC(F)(F)F)cc1	.	0	.	.	.	.
CCCN(CCC)CC(O)Cn1cc(/C=C/C(=O)c2ccccc2)c2ccccc21 (stereo not drawn)	-2	-11	73*	-31*	2	-1
CC(C)CN1C(=O)NC2(CCCc3ccccc32)C1=O (stereo not drawn)	-1	-1	1	-80*	-1	11
CCCn1c(=O)c(C(=O)NNC(=O)c2ccccc2Cl)c(O)c2ccccc21	-2	-1	21	-19	30*	-6
Cc1ccc(-c2cc(C(=O)O)c3cc(Cl)ccc3n2)cc1C	.	-4	.	.	.	.
